Data from article PMC4336329 (PLoS ONE, 2015).
Out of some 310,000 compounds screened, about 14,000 (4.5%) showed an effect of 50% or more. Effects have a minus sign here. What follows is part of a selection rich in strong results, with near analogues and random picks from the rest.

target: human ether-à-go-go-related gene (hERG) potassium channel (human, UniProt Q12809); experiment: primary screen, population patch clamp on CHO cells stably expressing hERG; higher = less effect of the substance
Sequence (Q12809 whole entry, looked up): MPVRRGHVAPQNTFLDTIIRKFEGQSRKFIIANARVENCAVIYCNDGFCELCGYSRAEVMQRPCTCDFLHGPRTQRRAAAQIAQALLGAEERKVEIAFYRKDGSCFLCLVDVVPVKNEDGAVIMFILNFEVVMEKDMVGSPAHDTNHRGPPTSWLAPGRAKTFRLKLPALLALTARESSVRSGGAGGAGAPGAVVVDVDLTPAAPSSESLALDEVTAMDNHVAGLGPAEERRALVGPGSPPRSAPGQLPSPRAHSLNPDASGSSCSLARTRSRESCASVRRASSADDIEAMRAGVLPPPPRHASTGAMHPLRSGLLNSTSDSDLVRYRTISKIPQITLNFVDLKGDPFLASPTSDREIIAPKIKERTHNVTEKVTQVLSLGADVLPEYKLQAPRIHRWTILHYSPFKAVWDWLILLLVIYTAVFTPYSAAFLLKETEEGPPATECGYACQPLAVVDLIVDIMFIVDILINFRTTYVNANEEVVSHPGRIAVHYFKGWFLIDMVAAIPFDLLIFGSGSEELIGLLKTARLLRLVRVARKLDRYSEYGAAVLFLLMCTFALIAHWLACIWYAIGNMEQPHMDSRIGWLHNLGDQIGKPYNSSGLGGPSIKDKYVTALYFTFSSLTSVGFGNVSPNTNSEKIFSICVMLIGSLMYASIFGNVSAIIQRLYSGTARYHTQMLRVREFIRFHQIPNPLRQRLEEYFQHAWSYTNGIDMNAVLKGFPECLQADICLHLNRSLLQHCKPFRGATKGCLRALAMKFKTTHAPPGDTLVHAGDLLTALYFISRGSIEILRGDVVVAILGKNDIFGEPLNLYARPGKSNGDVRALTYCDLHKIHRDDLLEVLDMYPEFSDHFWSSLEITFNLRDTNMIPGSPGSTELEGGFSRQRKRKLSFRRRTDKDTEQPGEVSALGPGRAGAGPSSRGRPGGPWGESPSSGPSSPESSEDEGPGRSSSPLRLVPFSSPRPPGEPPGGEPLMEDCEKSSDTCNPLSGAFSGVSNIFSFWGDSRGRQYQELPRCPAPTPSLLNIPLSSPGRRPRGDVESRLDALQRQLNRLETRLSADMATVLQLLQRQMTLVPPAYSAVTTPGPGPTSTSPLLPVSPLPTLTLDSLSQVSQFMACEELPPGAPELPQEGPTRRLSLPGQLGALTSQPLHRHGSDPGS
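Further: peak tail current of the secondary pulse compared with the same well before compound.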

Compound | hERG current change (%, negative = inhibition) at 10uM [%]
CS(=O)(=O)N1CCN(c2ccccc2NC(=O)Cc2ccc(Cl)cc2)CC1 | -38.4
CN(CCC#N)C(=O)CSc1nc2scc(-c3ccccc3)c2c(=O)[nH]1 | -12.6
Cc1cccc(N2CCN(CCc3ccccc3)CC2)c1C | -75.1
O=C(NCCC1=CCCCC1)c1ccc(Br)o1 | -4.78
CC(=O)COc1ccc2c3c(c(=O)oc2c1C)CCCCC3 | -8.54
C=CCN1C(=O)c2ccccc2C1(O)Cc1ccccc1 (stereo not drawn) | 16.5
CN1CCN(C(=O)c2cnn(-c3ccccc3)c2NC(=O)c2ccccc2)CC1 | -17.8
O=C(COC(=O)c1ccc2ncsc2c1)Nc1cccc(Cl)c1 | 2.07
CC1CCCCC1NC(=O)CN1CCC(NC(=O)c2ccc([N+](=O)[O-])cc2)CC1 (stereo not drawn) | 2.55
CN(C)S(=O)(=O)c1cccc(COC(=O)Cc2c(F)cccc2Cl)c1 | 9.75
O=S(=O)(c1ccc(SCCO)nc1)N1CCOCC1 | -2
CCOC(=O)C1(Cc2ccc(Cl)cc2)CCN(C(=O)c2cc(C)nc(C)n2)CC1 | -38.1
COc1ccc(OCC(=O)Nc2ccncc2)cc1 | -17.3
CCOC(=O)c1c(C)n(C)c2cc(Br)c(C(=O)OC)cc12 | -11.1
O=[N+]([O-])c1ccccc1/C=C/CN1CCCCC1 | -6.44
CC1CCN(C(=S)Nc2ccc(SC(F)F)cc2)CC1 | -33
CN1CCc2nc(NC(=O)COc3ccc(C#N)cc3)sc2C1 | -7.85
CCCC(=O)N1CCN(c2nc3ccc(Br)cc3s2)CC1 | -71
O=C(NCCS(=O)(=O)N1CCN(c2ccc(F)cc2)CC1)c1ccc(Br)o1 | -60.1
Cc1cc(C)c(C(=O)OCCNC(=O)c2cccnc2)cc1C | -17.3
Cc1ccc(C(=O)N2CCc3ccccc32)cc1NC(=O)c1ccco1 | -68.1
Cc1ccc(-c2noc(C3CCCCC3)n2)cc1 | 16.1
CC1(O)CC(=O)N(c2ccccc2)O1 (stereo not drawn) | -1.7
O=C(Nc1ccc(S(=O)(=O)C(F)F)cc1)c1ccc2c(=O)n3c(nc2c1)CCC3 | 24.1

Compound | hERG current change (%, negative = inhibition) at 10uM [%]
CCN1CCN(CCC(=O)Nc2ccc(Br)cc2)CC1.Cl | -24.4
O=C(Nc1ccccc1Cl)c1ccc2c(=O)n3c(nc2c1)CCC3 | -6.14
Cn1c(Cc2cccs2)nnc1SC/C=C/c1ccccc1 | -0.882
CCOc1ccc2[nH]c3c(NCCN(CC)CC)ncnc3c2c1 | -71.6
NC(=O)CC(NC(=O)Cc1ccc(Br)cc1)c1ccc(NC2CCN(Cc3ccccc3)CC2)c([N+](=O)[O-])c1 (stereo not drawn) | -45.8
CCc1ccc2[nH]c3nc(N/N=C/c4ccc(O)cc4O)nnc3c2c1 | 3.31
O=c1[nH]c(O)c(N=Nc2ccc3c(c2)OCCO3)c(=O)[nH]1 | 14.2
CCCNC(=O)c1cc(C)no1 | 12.6
COc1ccc(OC)c2sc(N(CCCN(C)C)C(=O)CCS(=O)(=O)c3ccccc3)nc12.Cl | -70.5
COc1cc(/C=N/n2cnnc2)ccc1OS(=O)(=O)c1ccccc1[N+](=O)[O-] | -51
CCN(CC)c1ccc(NC(=O)c2cccnc2)c(C)c1 | 26.9
Cc1ccc(S(=O)(=O)N2CCCC(CCC(=O)NCc3ccccc3F)C2)s1 (stereo not drawn) | -50.7
COc1ccc(C)cc1S(=O)(=O)N(C)CC(=O)N1CCC(C)CC1 | 22.8
COc1ccc(S(=O)(=O)N2CCCCCC2)cc1C(=O)NCc1cccs1 | -68.3
COc1ccc(OC)c2sc(NC(=O)c3ccc(S(=O)(=O)N4CCOCC4)cc3)nc12 | -2.05
O=C(NCCS(=O)(=O)N1CCN(c2ccccc2)CC1)c1ccco1 | -14.5
Cc1cccc(NC(=O)Nc2ccccc2[N+](=O)[O-])n1 | 16.7
CC(=O)Nc1cc2nc(C)n(Cc3ccccc3[N+](=O)[O-])c2nc1C | 17.4
Cn1c(=O)c2c(nc(SCc3cccnc3)n2Cc2ccccc2)n(C)c1=O | -17.6
Cc1ccc(C)c(N2CCN(CCCNC(=O)CCC(=O)N3CCOc4ccc(Cl)cc43)CC2)c1 | -55.9
COc1ccc([C@H]2CC(=O)C=C(c3cccc(Cl)c3)C2)cc1 | -11.8
COCC(=O)N(CCc1ccc(OC)c(OC)c1)Cc1nc2ccccc2c(=O)[nH]1 | -8.28
S=C(NC1CCCCC1)N1CCN(C/C=C/c2ccccc2)CC1 | -21.8
COc1ccc(Nc2nc(C)c(-c3ccccc3)s2)cc1 | 14.9

Compound | hERG current change (%, negative = inhibition) at 10uM [%]
CCC1Oc2ccccc2N(CC(=O)NCCCN2CCN(CC)CC2)C1=O (stereo not drawn) | 2.97
Cc1ccc(NC2CCCN(C(=O)c3cccc(-c4ncc[nH]4)c3)C2)cc1C (stereo not drawn) | 3.23
Fc1ccc(C(c2nnnn2Cc2cccs2)N2CCN(C3CCCCC3)CC2)cc1 (stereo not drawn) | -60.3
O=C(O)c1ccc(NS(=O)(=O)c2cc(C(=O)O)ccc2Br)cc1 | 17
O=C(COC(=O)c1ccccc1Oc1ccccc1)NCc1ccco1 | -19.1
Cc1cc(C)c(S(=O)(=O)c2cc(F)ccc2C)c(=O)[nH]1 | 18.1
CCOc1ccc2oc(C(=O)N3CCN(c4ccccc4OCC)CC3)c(C)c2c1 | -52.6
Cn1c(-c2ccccc2)cnc1SCC(=O)N1CCCc2ccccc21 | -27.9
Cc1nn(C)c(C)c1NC(=O)CSc1nnc(C)n1-c1ccccc1 | -0.523
Cc1cccc(OCC(=O)Nc2ccc3c(c2)nc(CCN2CCN(c4ccccn4)CC2)n3C)c1 | -79.5
CCS(=O)(=O)Nc1ccc(C2=NN(S(=O)(=O)CC)C(c3cccs3)C2)cc1 (stereo not drawn) | -9.32
CCN(CC)c1cc(C)c2cc(NC(=O)c3cccs3)ccc2n1 | -72.2
Cc1cc([N+](=O)[O-])nn1CC(=O)Nc1ccccn1 | 5.51
Cn1c(=O)n(C)c2cc([N+](=O)[O-])c(N3CCN(CCO)CC3)cc21 | 24.9
CCOC(=O)N1CCN(C(=O)CN(C2CCCCC2)S(=O)(=O)c2ccc(F)cc2)CC1 | -25.3
COC(CNC(=O)CC1C(=O)N(Cc2ccccc2)C(C)c2nc3ccccc3n21)OC (stereo not drawn) | 9.2
O=S(=O)(Nc1nc2ccccc2s1)c1ccc(Br)s1 | -5.3
COc1ccc(N(CC(=O)N/N=C/c2cccnc2)S(=O)(=O)c2ccccc2)c(OC)c1 | -40.6
Cc1ccc(/C=N/Nc2cc(C)nc(NCc3ccccc3)n2)cc1 | -6.03
COc1cc(OC)c(C#N)c(S(=O)(=O)Cc2ccccc2)c1 | -3.9
O=C(O)CCn1c(=O)[nH]c2ccccc2c1=O | 12.4
COc1ccc2oc(C(=O)OCC(=O)N3CC(C)OC(C)C3)c(C)c2c1 (stereo not drawn) | -0.998
CC(OC(=O)CN1C(=O)NC2(CCCC2)C1=O)C(=O)Nc1cccc(Cl)c1 (stereo not drawn) | -15.3
COc1ccc(C2C(C#N)=C(N)Oc3n[nH]c(C)c32)cc1Cn1nnc2ccccc21 (stereo not drawn) | -8.03

Compound | hERG current change (%, negative = inhibition) at 10uM [%]
O=S(=O)(c1ccc(Cl)cc1)N1CCCN(c2ccc(C(F)(F)F)cn2)CC1 | -23.3
C[C@@H](CN1C2=NC[C@H](C)N2C[C@H]1Cc1ccc(O)cc1)NC(=O)CCC1CCCCC1 | -11.9
COc1ccc(C(=O)Nc2ccc(C(=O)NCCc3ccc(OC)c(OC)c3)cc2)cc1 | 30.5
O=C(Cc1ccc(S(=O)(=O)N2CCCC2)s1)NC1CCCCCC1 | -31.4
Cc1ccc(-c2[nH]ncc2CN2CCN(C(=O)c3cccs3)CC2)cc1C | -62.5
COc1ccc([N+](=O)[O-])cc1C(=O)NC1CCN(Cc2ccccc2)CC1.Cl.O | -55.3
CCOc1ccc(OCC(=O)Nc2nccs2)cc1 | 19.8
Cc1nc2ccccn2c1C(=O)NC1CCCC1 | 16.2
O=S(=O)(Nc1ccc(Cl)cc1)c1ccc2c(c1)CCO2 | -3.21
NC(=O)CC(NC(=O)c1ccc(Br)cc1)c1ccc(N2CCCCCC2)c([N+](=O)[O-])c1 (stereo not drawn) | -7.79
COc1ccc(F)cc1CN1CCN(c2ncnc3scc(-c4ccccc4)c23)CC1 | -41.6
CC1(C)CC(CCN)(Cc2ccccc2Cl)CCO1 (stereo not drawn) | -1.1
Cc1csc(NC(=O)CSc2nccn2Cc2ccco2)n1 | 4.55
CC(=O)n1cc(N(C(=O)CCl)c2ccc([N+](=O)[O-])cc2)c2ccccc21 | -57.1
O=C1c2ccc(-c3ccc4c(c3)C(=O)N(CCO)C4=O)cc2C(=O)N1CCO | 14.6
O=S(=O)(Nc1ccc2c(c1)OCCO2)c1cccc2nsnc12 | -11.2
CC(=O)c1cccc(NC(=O)COC(=O)c2ccccc2C)c1 | -14.4
O=C(NCCc1ccccc1)C(=O)NCC1CCCN1S(=O)(=O)c1ccccc1 (stereo not drawn) | -41.9
Cc1cc(N2CCN(C)CC2)nc2ccc(NC(=O)c3ccc4c(c3)OCO4)cc12 | -62.2
CC1Sc2ccc(S(=O)(=O)NCc3ccccc3)cc2NC1=O (stereo not drawn) | 1.74
CCOc1ccc(/C=N/OCC(=O)NCc2cccs2)cc1 | -11.6
